The source of these data is PubChem BioAssay AID2284375 (EPA ToxCast).

Inconclusive results are not listed. Calls of active or inactive are those of the source. Rule for the calls: active = hit-call score of the fitted dose curve at least 0.9, where 1 is the maximum; inconclusive = response in the unintended direction; inactive = score below 0.9.

Estrogen receptor (Homo sapiens), sequence (P03372 whole entry, looked up): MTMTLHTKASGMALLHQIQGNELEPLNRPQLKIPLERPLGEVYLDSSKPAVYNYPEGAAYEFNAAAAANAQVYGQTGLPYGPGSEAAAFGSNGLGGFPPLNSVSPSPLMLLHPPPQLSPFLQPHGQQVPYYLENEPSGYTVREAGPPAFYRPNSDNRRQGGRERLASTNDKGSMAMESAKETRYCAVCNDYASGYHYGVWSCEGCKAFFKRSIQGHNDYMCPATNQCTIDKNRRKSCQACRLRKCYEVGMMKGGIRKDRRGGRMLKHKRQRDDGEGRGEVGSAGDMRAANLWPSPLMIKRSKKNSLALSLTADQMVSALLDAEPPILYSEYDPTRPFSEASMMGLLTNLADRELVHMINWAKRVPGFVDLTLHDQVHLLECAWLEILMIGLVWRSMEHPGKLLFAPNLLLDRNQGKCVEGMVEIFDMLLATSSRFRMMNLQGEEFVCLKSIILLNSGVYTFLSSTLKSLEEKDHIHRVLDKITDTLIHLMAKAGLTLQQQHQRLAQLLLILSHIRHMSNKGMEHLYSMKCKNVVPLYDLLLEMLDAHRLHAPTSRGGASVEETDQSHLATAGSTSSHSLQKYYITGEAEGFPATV

This test deals with Estrogen receptor (Homo sapiens) (UniProt P03372). Nature of the test: ERF_US_NR_hESR1: Eurofins (ERF) Nuclear Receptor (NR) Cell Based Protein-Protein Interaction LeadHunter Assay for human Estrogen Receptor alpha (ERa) Agonism. How it is done:
ERF_US_NR_hESR1 is a cell-based, single-readout assay that uses extracted gene-proteins in a cell-line assay. Measurements were taken 5 hours after chemical dosing in a 384-well plate. See ERalpha Human Estrogen NHR Cell Based Agonist Protein-Protein Interaction Assay, DiscoverX.ERF_US_NR_hESR1 is an assay component calculated from the ERF_US_NR_hESR1 assay. It is designed to […].Data from the assay component ERF_US_NR_hESR1 was analyzed at the assay endpoint, ERF_US_NR_hESR1, in the positive analysis fitting direction relative to DMSO as the negative control and baseline of activity. Using a type of binding reporter, gain-of-signal activity can be used to understand changes in binding as they relate to gene ESR1. To generalize the intended target to other relatable targets, this assay endpoint is annotated to the nuclear receptor intended target family, where the subfamily is steroid.
Cells were seeded in a total volume of 20 uL into white walled, 384-well microplates and incubated at 37C overnight prior to testing. Briefly, intermediate dilution of sample stocks was performed to generate 5X sample in assay buffer. 5 uL of 5X sample was added to cells and incubated at37C for 300 minutes. Final assay vehicle concentration was 1%. The results are expressed as a percent efficacy of the control ligand.
On to `OCC(F)(F)OC(F)(F)C(F)(F)OC(F)(F)C(F)(F)OC(F)(F)F`, for which the AC50 was 19.5 µM (active).

Take `OCC(F)(F)OC(F)(F)C(F)(F)OC(F)(F)C(F)(F)OC(F)(F)CO`: the compound was classed as inactive. In the case of `NS(=O)(=O)C(F)(F)C(F)(F)C(F)(F)C(F)(F)C(F)(F)C(F)(F)C(F)(F)C(F)(F)F`, the outcome was inactive.
